Records with an inconclusive call do not appear. Entries that show only a call come without a potency. Values without a mark were called inactive. Active and inactive are the calls of the source. The call rests on the fitted dose curve; in most records, active means well fitted curve in the direction sought with a large enough effect; inconclusive means small, poorly fitted or top-dose-only effect, or another doubt; inactive means no such curve, though single readings can be large; an effect the other way counts as inactive or inconclusive.
Experiments:
[1] = molecular target: Aldehyde dehydrogenase, mitochondrial (Homo sapiens) (UniProt P05091); assay: qHTS for Inhibitors of the Aldehyde Dehydrogenase Family (ALDH2) Primary screen (AID 2061308); further: nearly all actives have a fitted effect of over 55% in size
[2] = molecular target: Retinaldehyde dehydrogenase 3 (Homo sapiens) (UniProt P47895); assay: qHTS for Inhibitors of the Aldehyde Dehydrogenase Family (ALDH1A3) Primary screen (AID 2061315)
[3] = BET inhibitor-based combinations targeting novel dependencies in MECOM-rearranged (r) AML: SET-2 cell line (AID 2202231); settings: SET-2 AML cells viability, CellTiter-Glo luminescence, 48 h; viability: hits give low values, concentration not given here; further: nearly all actives have a fitted effect of over 35% in size; further: potency means the concentration at half of the fitted maximal effect
In short: (§1)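 AML cell lines seeded at 500 cells/well, treated with 11-point dose curves for 48 h. Viability by CellTiter-Glo luminescence, normalised to DMSO and empty wells; activity expressed as AUC and per-cell-line Z-transformed AUC.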

[4] = BET inhibitor-based combinations targeting novel dependencies in MECOM-rearranged (r) AML: MV-4-11 cell line (AID 2202233); further: nearly all actives have a fitted effect of over 45% in size; further: potency means the concentration at half of the fitted maximal effect
In short: (§2)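 Cells at 500/well were exposed for 48 hr to MIPE v5.0 drugs as 11-point dose curves. Viability was read by CellTiter-Glo luminescence and normalized to DMSO and empty-well controls. Activity was expressed as AUC and per-cell-line Z-AUC.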

[5] = BET inhibitor-based combinations targeting novel dependencies in MECOM-rearranged (r) AML: UCSD-AML1 cell line (AID 2202235); further: nearly all actives have a fitted effect of over 40% in size; further: potency means the concentration at half of the fitted maximal effect
In short: as §2

[6] = BET inhibitor-based combinations targeting novel dependencies in MECOM-rearranged (r) AML: AML-191 cell line (AID 2202236; further: nearly all actives have a fitted effect of over 35% in size; further: potency means the concentration at half of the fitted maximal effect)
In short: as §1

[7] = BET inhibitor-based combinations targeting novel dependencies in MECOM-rearranged (r) AML: AML-194 cell line (AID 2202237; further: nearly all actives have a fitted effect of over 40% in size; further: potency means the concentration at half of the fitted maximal effect)
In short: as §1

[8] = BET inhibitor-based combinations targeting novel dependencies in MECOM-rearranged (r) AML: HNT-34 cell line (AID 2202234); further: nearly all actives have a fitted effect of over 35% in size; further: potency means the concentration at half of the fitted maximal effect
In short: as §2

[9] = BET inhibitor-based combinations targeting novel dependencies in MECOM-rearranged (r) AML: OCI-AML3 cell line (AID 2202232); settings: Potency: OCI-AML3 viability; further: nearly all actives have a fitted effect of over 35% in size; further: potency means the concentration at half of the fitted maximal effect
In short: as §1

| SMILES | Potency [1] | Potency [2] | viability [3] [%] | Potency [4] | Potency [5] | Potency [6] | Potency [7] | Potency [3] | Potency [8] | Potency [9] |
| --- | --- | --- | --- | --- | --- | --- | --- | --- | --- | --- |
| O=C(Nc1cccnc1)c1cc(-c2ccnc(F)c2)ccc1OCc1ccccc1 | inactive | inactive | 121 | 3.72 µM (active) | inactive | inactive | inactive |  |  |  |
| C=CC(=O)Nc1ccc2ncnc(Nc3ccc(OCc4cccc(F)c4)c(Cl)c3)c2c1 | inactive | inactive |  | 6.61 µM (active) | 7.42 µM (active) | 7.42 µM (active) | 8.33 µM (active) | 10.5 µM (active) | 6.61 µM (active) |  |
| C[C@@H](Nc1ncnc2[nH]c(-c3ccc(O)cc3)cc12)c1ccccc1 | inactive | inactive |  | 14.8 µM (active) |  | 14.8 µM (active) |  | 5.25 µM (active) | 14.8 µM (active) |  |
| Cn1cc(-c2cnc3ccc4ccc(CS(=O)(=O)NCc5ccccn5)cc4c(=O)c3c2)cn1 | inactive | inactive |  |  | inactive | 23.5 µM (active) |  | 16.6 µM (active) |  | inactive |
| COc1cc(Nc2ncc(F)c(Nc3ccc4c(n3)N(COP(=O)(O)O)C(=O)C(C)(C)O4)n2)cc(OC)c1OC | inactive | inactive |  |  | 2.63 µM (active) | 3.72 µM (active) |  |  | 2.09 µM (active) | inactive |
| CNCc1ccc(-c2cc(-c3nc(-c4ccc(S(=O)(=O)C(C)C)cc4)cnc3N)on2)cc1 | inactive | inactive |  |  | 0.742 µM (active) |  |  |  |  | inactive |
| COc1ncc(Nc2ncc([C@H](C)N3CCN(S(C)(=O)=O)CC3)cc2-c2nc(C)nc(N)n2)cc1F | inactive | inactive |  | 0.0417 µM (active) | 0.296 µM (active) |  |  |  |  | 0.0468 µM (active) |
| CN(C)Cc1ccc(-c2nc3cccc4c3n2CCNC4=O)cc1 | inactive | inactive |  |  |  |  | 23.5 µM (active) |  | 18.6 µM (active) | inactive |
| C[C@@H]1CCNC(=O)c2cc3ccc(C(=O)Nc4nc5ccccc5n4CCCN(C)C)cc3n21 | inactive | inactive |  | 0.59 µM (active) |  |  |  |  | 16.6 µM (active) |  |
| C[C@@H]1CCN(C(=O)CC#N)C[C@@H]1N(C)c1ncnc2[nH]ccc12 | inactive | inactive |  |  | 0.059 µM (active) |  |  | 1.48 µM (active) |  |  |
| Clc1cccc(-c2ccc(-c3nnc(CCCc4ccc5cccnc5n4)o3)cc2)c1 | inactive | inactive | 119 | inactive | inactive | inactive |  |  | inactive |  |
| O=C(NCc1ccccc1)c1csc(Nc2ccncn2)n1 | inactive | inactive |  | 9.34 µM (active) | 18.6 µM (active) | 18.6 µM (active) | 18.6 µM (active) |  | 10.5 µM (active) | 10.5 µM (active) |
| CCn1c(=O)c(-c2ccc(-c3cncs3)cc2Cl)cc2cnc(Nc3ccc(N4CCN(C)CC4)cc3)nc21 | inactive | inactive | 104 | 1.86 µM (active) |  |  |  |  |  |  |
| CCN1CCN(Cc2ccc(NC(=O)Nc3ccc(Oc4cc(NC)ncn4)cc3)cc2C(F)(F)F)CC1 | inactive | inactive |  | 0.0023 µM (active) |  |  |  |  |  |  |
| CC(=O)O[C@H]1C(=O)[C@@]2(C)C([C@H](OC(=O)c3ccccc3)[C@]3(O)C[C@H](OC(=O)[C@H](O)[C@@H](NC(=O)c4ccccc4)c4ccccc4)C(C)=C1C3(C)C)[C@]1(OC(C)=O)CO[C@@H]1C[C@@H]2O (some centres not stated) | inactive | inactive |  |  |  | 0.0209 µM (active) |  | 0.148 µM (active) | 0.0042 µM (active) | 0.0059 µM (active) |
| Cc1[nH]c(/C=C2\C(=O)Nc3ccc(F)cc32)c(C)c1C(=O)NC[C@H](O)CN1CCOCC1 | inactive | inactive |  | 0.0742 µM (active) | 10.5 µM (active) | 4.17 µM (active) | 10.5 µM (active) |  | 3.72 µM (active) | 5.25 µM (active) |
| CN1CC[C@@H](c2c(O)cc(O)c3c(=O)cc(-c4ccc(C(F)(F)F)cc4Cl)oc23)[C@@H]1CO | inactive | inactive |  | 20.9 µM (active) |  |  |  |  |  |  |
| COc1cc2ncnc(Nc3ccc(O)c(Br)c3)c2cc1OC | inactive | inactive |  | 1.48 µM (active) |  |  |  |  | 5.25 µM (active) |  |
| COc1cc2ncnc(Nc3cccc(Cl)c3F)c2cc1OC(=O)N1CCN(C)C[C@H]1C | inactive | inactive | 103 | 13.2 µM (active) | inactive | inactive | inactive |  | 16.6 µM (active) |  |
| O=C1NC(=O)/C(=C/c2cccc(C(F)(F)F)c2)S1 | inactive | inactive |  |  |  | inactive | inactive |  |  | inactive |
| COCCNCCCn1c(C(=O)CF)c(-c2ccc(C)cc2)c2c(N)ncnc21 | inactive | inactive | 101 | 3.32 µM (active) | inactive |  | inactive |  |  | 0.059 µM (active) |
| C[C@H]1[C@@H](OC(=O)CCC(=O)O)O[C@@H]2O[C@@]3(C)CC[C@@H]4[C@H](C)CC[C@@H]1[C@@]24OO3 | inactive | inactive |  |  | 8.33 µM (active) | 5.25 µM (active) | 9.34 µM (active) | 3.72 µM (active) | 2.95 µM (active) | 4.17 µM (active) |
| Cc1cc(C(=O)Nc2cc(Nc3ccc4c(/C=C/c5ccccn5)n[nH]c4c3)ccc2F)n(C)n1 | inactive | inactive |  |  | 6.61 µM (active) | 16.6 µM (active) |  | 18.6 µM (active) | 7.42 µM (active) |  |

Source: PubChem BioAssay (NCATS)
